Screens: PubChem, National Center for Advancing Translational Sciences (NCATS)
Tau fluor cs: counter-screen for tau fibril formation inhibitors. actives 0.93% (n = 280,000). Potency, µM (series often up to 57.7 µM), for inactives: top-dose activity change, negative = decrease. tau K18 P301L Alexa594 fluorescence, heparin fibrillization; also: nearly all actives have a fitted effect of over 55% in size
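Human K18 P301L tau (15 uM unlabeled plus 0.24 uM Alexa 594-labeled, final) in 100 mM sodium acetate pH 7 was mixed with compound and 20 uM heparin and incubated 6 hr at 37 C.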
TRb-SRC2 inh: TRbeta-SRC2 interaction inhibition. TRbeta-SRC2 peptide binding, fluorescence polarization; receptor liganded with 1 µM T3. actives 0.065% (n = 280,000). Potency, µM (titrated, usually from 106 µM), without a hit: at the top dose activity change, negative = inhibition, actives largely listed as inhibitors;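 also: plate controls were bound peptide for no effect and peptide without receptor for full effect; nearly all actives have a fitted effect of over 50% in size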
Target sequence (P10828 whole entry, looked up): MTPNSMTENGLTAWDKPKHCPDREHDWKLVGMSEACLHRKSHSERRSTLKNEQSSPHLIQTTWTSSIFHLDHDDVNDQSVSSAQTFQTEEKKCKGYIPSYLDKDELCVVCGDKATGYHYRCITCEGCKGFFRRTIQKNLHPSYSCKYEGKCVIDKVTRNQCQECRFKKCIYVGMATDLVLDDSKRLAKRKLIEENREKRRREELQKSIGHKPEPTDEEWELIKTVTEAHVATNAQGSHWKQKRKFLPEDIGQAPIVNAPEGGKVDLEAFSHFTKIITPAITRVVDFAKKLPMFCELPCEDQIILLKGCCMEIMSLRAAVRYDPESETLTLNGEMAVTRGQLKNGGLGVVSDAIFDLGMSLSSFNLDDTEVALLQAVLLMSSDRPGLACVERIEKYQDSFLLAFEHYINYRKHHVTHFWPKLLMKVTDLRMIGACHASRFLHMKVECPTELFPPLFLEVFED
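Binding of a 20-amino-acid Texas Red SRC2 peptide (20 nM) to TRb ligand-binding domain (0.6 uM) with agonist T3 at 1 uM was followed by fluorescence polarization after a 5 hr room-temperature incubation.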
Tau FP inhib: inhibitors of human tau fibril formation; K18 P301L tau heparin fibrillization, Alexa594 FP, 6 h; actives 0.39% (n = 280,000); Potency, µM (titrated, usually from 57.7 µM), inactives show at the top dose activity, negative = inhibition, usual class: inhibitors; also: nearly all actives have a fitted effect of over 55% in size
Target sequence (P10636 561-689 P618L limits assumed): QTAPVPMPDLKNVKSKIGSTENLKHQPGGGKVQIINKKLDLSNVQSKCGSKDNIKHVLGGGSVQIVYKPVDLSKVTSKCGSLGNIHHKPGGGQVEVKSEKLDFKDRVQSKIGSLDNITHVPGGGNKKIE
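Human K18 P301L fragment (15 uM unlabeled plus 0.24 uM Alexa 594-labeled) in 100 mM sodium acetate pH 7 with compound, aggregation induced by 20 uM heparin for 6 hr at 37 C. ThT (30 uM) added for 1 hr, then Alexa 594 FP read.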
TexasRed fluor: Texas Red fluorescence interference in TRb-SRC2 counter-screen. TRb/SRC2 Texas Red total fluorescence interference. actives 0.29% (n = 280,000). Potency, µM (series often up to 106 µM), without a hit: top-dose fluorescence change, negative = quenching; active = well fitted curve in either direction with a large enough effect; inconclusive = small, poorly fitted or top-dose-only effect
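Human TRβ ligand-binding domain (0.6 uM) and Texas Red SRC2 peptide (20 nM) in Tris buffer with 1 uM T3 and 5% DMSO were incubated with pinned compound for 5 hr at ambient temperature. Total fluorescence was computed as S + 2P (555/632 nm).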
Tau ThT inhib: inhibitors of human tau fibril formation, thioflavin T binding. AID 1460. actives 2.1% (n = 270,000). recombinant tau K18 P301L (four-repeat tau fragment), heparin-induced fibrillization, ThT fluorescence. Potency, µM (doses to about 57.4 µM), for inactives: at the top dose activity, negative = inhibition, actives largely listed as inhibitors; also: nearly all actives have a fitted effect of over 55% in size
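K18 P301L tau (15 uM + 0.24 uM Alexa 594-tagged), heparin 20 uM, NaOAc pH 7, 6 h 37 C; ThT 30 uM, 1 h RT, ex 450/em 510 nm.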
* hit, by the source's call; u = inconclusive; x = no result shown; [ ] = another dose, or the depositor's remark. This is a sample that favours compounds with a hit; in the whole collection about 3.1% have one here. Unless noted, calls follow the shape of the dose curve; as a rule, active = well fitted curve in the direction sought with a large enough effect; inconclusive = small, poorly fitted or top-dose-only effect, or another doubt; inactive = no such curve, though single readings can be large; an effect the other way counts as inactive or inconclusive. Unless noted, % is scaled to controls: 0 for no effect and ±100 for the full control effect; potency is read from the fitted curve at half-maximal effect.

SMILES	Tau fluor cs	TRb-SRC2 inh	Tau FP inhib	TexasRed fluor	Tau ThT inhib
CCn1c(SCc2ccccc2Cl)nc(=O)c2c(C(=O)OC)cc(C3CC3)nc21	-5%	4%	-8%	-2%	u
Cc1cccc(N2C(S)=C(C#N)C(=O)NC2c2ccco2)c1 (configuration not stated)	-6%	-3%	-9%	0%	-4%
O=C(Cn1cc(/C=N/NC(=O)c2cccc3ccccc23)c2ccccc21)Nc1ccc(F)cc1	u	-5%	-12%	-3%	-1%
Nc1nc(-c2nn(Cc3ccccc3F)c3ncccc23)ncc1C1CC1	x	-6%	x	-8%	x
COc1cc(/C=C2\SC(=S)N(NC(=O)c3cccnc3)C2=O)ccc1O	-10%	u	3%	u	x
O=C(OCc1csc(Nc2ccccc2)n1)c1ccc(Cl)cc1	13µM*[quencher]	-9%	u	-5%	u
N#CC1=C(S)N(c2ccccc2)C(c2ccc(-c3cccc(Cl)c3)o2)NC1=O (configuration not stated)	-28%	0%	u	1%	22µM*
COc1ccc(N/N=C(/N=Nc2nc(C)cc(=O)[nH]2)c2ccccc2)cc1	u	-7%	3%	2%	4.5µM*
O=C(NC1CCCCC1)c1c[nH]c2ccc(S(=O)(=O)Nc3ccccc3F)cc2c1=O	u	0%	28µM*	1%	-11%
CCCN1C(=O)/C(=C\C=C2\N(CC)c3ccccc3C2(C)C)SC1=S	-7%	1%	-15%	-2%	u
CCCCNC(=O)CCCCCNS(=O)(=O)c1ccc(Br)cc1	-7%	0%	6%	-2%	-7%
N#CC1(C#N)C(c2ccccc2)OC23CCCCC2C1(C#N)C(=N)O3 (configuration not stated)	-7%	45µM*	-3%	u	-14%
COc1cc(/C=C2\SC(c3ccccc3)=NC2=O)cc(Cl)c1O	u	-2%	u	-2%	4.5µM*
CCOc1ccc(NCC(=O)N/N=C/C=C/c2ccccc2)cc1	u	-14%	5%	1%	11µM*
CCN1CCN(Cc2ccc(NC(=O)c3cc(NC(=O)c4ccc5n[nH]nc5c4)cc(OC)c3)cc2C(F)(F)F)CC1	-29%	4%	u	-2%	11%
Cc1ccc(Nc2nc(CSc3nnnn3C)cs2)cc1	u	-12%	4%	1%	u
COc1cccc(CNC(=O)CSc2ccc(-c3sc(-c4ccccc4)nc3C)nn2)c1	u	-7%	-6%	-2%	u
COc1ccc(-c2nc(C)c(CCNC(=O)c3cccc(C)c3)s2)cc1OC	-14%	1%	3%	-9%	u
Cc1ccc(-c2nc(S(=O)(=O)c3ccc(C)cc3)c(SCC(=O)c3ccccc3)o2)cc1	u	2%	-15%	1%	-13%
Cc1ccc(-n2c(C)cc(/C=N/Nc3ccc([N+](=O)[O-])cn3)c2C)cc1	u	-1%	6%	1%	2µM*
CCCN(CCC)C(=O)Cn1c(=O)n(CCCCCC(=O)NCc2ccc3c(c2)OCO3)c(=O)c2sccc21	-3%	-1%	-6%	-12%	6%
COc1cc(/C=C2\SC(N3CCc4ccccc4C3)=NC2=O)cc(OC)c1OC	-1%	-6%	2%	u	u
Cc1ccc(Cn2c(CNC(=O)c3ccccc3Br)nc3cccnc32)cc1	-9%	-11%	6%	0.01µM*[quencher]	-3%
CNc1sc(C(=O)c2ccccc2F)c(N)c1-c1nc2ccccc2s1	11µM*[quencher]	-2%	3%	-7%	7.9µM*
COc1cc(C(=O)NC(CCSC)C(=O)OCC(=O)C(C)(C)C)cc(OC)c1OC (configuration not stated)	-7%	-3%	0%	-3%	1%
SMILES	Tau fluor cs	TRb-SRC2 inh	Tau FP inhib	TexasRed fluor	Tau ThT inhib
Cc1c(NC(=O)C(C)(C)Oc2ccc(Cl)cc2)cccc1-c1nc2ncccc2o1	-14%	7%[11.2 µM]	0%	-14%[11.2 µM]	-6%
CN(C)c1ccc(NC(=O)Nc2csc3ccccc23)cc1	7.1µM*[quencher]	2%	-13%	4%	3.5µM*
Nc1c(O)ccc2c1C(=O)c1ccccc1C2=O	u	u	u	u	14µM*
CC(=O)NCCNC(=O)C1CCCCN1S(=O)(=O)c1ccccc1 (configuration not stated)	5%	2%	-5%	0%	-1%
Cc1c(C(=O)Nc2ccccc2)sc2nc(-c3cc4ccccc4oc3=O)[nH]c(=O)c12	2%	-2%	-4%	282µM*[quencher]	4%
Cc1ccc(S(=O)(=O)C(I)I)cc1	x	-3%[201 µM]	x	-10%[201 µM]	x
Cc1cccc(Cn2c(C(=O)OC(C)C)cc3c2ccn3C)c1	u	u	u	-1%	35µM*
CCc1ccc(N2CSC3=C(C#N)C(c4cccs4)CC(=O)N3C2)cc1 (configuration not stated)	-19%	4%	u	-1%	13µM*
CCOC(=O)c1ccc(Cl)c(NC(=O)c2ccc(-c3ccccc3)cc2)c1	4%	-5%	-4%	-3%	4%
Cc1ccc2c(c1)N(CC(=O)NCc1cccc(Cl)c1)C(=O)c1cccnc1O2	-19%	-1%	-12%	-3%	-9%
CCOc1ccccc1/C=N/NC(=O)c1cccc(S(=O)(=O)N(CC)CC)c1	-19%	1%	-2%	1%	-10%
CCC1CN(C(=O)N2CCC(C(=O)N3CCN(c4ccccc4)CC3)CC2)c2ccccc2O1 (configuration not stated)	11µM*[quencher]	1%	u	-4%	u
Cc1nc(N)sc1-c1csc(NCc2ccccc2)n1	u	2%	u	0%	20µM*
C/C=C/C(=O)Nc1cccc(C2=NOC3(C2)C[C@@H](C(N)=O)N(C(=O)c2cc([N+](=O)[O-])cc([N+](=O)[O-])c2)C3)c1 (some centres not stated)	-4%	-6%	3%	-1%	-5%
CC(C)N1CC=C2C(C#N)=C(N)C(C#N)(C#N)[C@H](c3ccoc3)[C@H]2C1	-25%	-29%	u	11%	20µM*
COc1ccc(C2C=C3CNS(=O)(=O)C3CC2OC(=O)c2ccc(C(F)(F)F)cc2)cc1 (configuration not stated)	x	0%	x	-2%	x
COc1cc(-c2nc(-c3ccccc3)c(-c3cccs3)[nH]2)cc(OC)c1O	14µM*[quencher]	5%	9%	-10%	u
COc1ccc(-c2nn3c(=O)cc(CN4CCN(C(=O)Nc5ccc(C)c(Cl)c5)CC4)nc3s2)cc1	-6%	0%	-6%	-1%	u
Cc1ccc(OCC(O)C(C)NC(C)C)c2c1CCC2 (configuration not stated)	-4%	3%	0%	3%	-3%
CN(C)c1ccc(/C=C/C(=O)c2c(O)c3ccccc3oc2=O)cc1	0.71µM*[fluorescent]	20%	u	9%	x
CC(=O)C1=C(C)NC(SCC(=O)c2ccc(C)cc2)=C(C#N)C1c1ccco1 (configuration not stated)	14µM*[quencher]	-5%	u	-2%	16µM*
CCCN1C(=O)/C(=C/c2nc3ccccc3c(=O)[nH]2)c2ccccc21	-2%	1%	7%	1%	u
